# From PubChem BioAssay
# An excerpt weighted towards active compounds, which were near 18% of everything screened.
# TDP1 block – blocks human tyrosyl-DNA phosphodiesterase 1; Q9NUW8; recombinant TDP1, AlphaScreen DNA substrate cleavage; Potency, µM (doses to about 130 µM), usual class: inhibitors; 350,000 tested, 0.28% active; also: nearly all actives have a fitted effect of over 40% in size
# Target sequence (Q9NUW8 whole entry, looked up): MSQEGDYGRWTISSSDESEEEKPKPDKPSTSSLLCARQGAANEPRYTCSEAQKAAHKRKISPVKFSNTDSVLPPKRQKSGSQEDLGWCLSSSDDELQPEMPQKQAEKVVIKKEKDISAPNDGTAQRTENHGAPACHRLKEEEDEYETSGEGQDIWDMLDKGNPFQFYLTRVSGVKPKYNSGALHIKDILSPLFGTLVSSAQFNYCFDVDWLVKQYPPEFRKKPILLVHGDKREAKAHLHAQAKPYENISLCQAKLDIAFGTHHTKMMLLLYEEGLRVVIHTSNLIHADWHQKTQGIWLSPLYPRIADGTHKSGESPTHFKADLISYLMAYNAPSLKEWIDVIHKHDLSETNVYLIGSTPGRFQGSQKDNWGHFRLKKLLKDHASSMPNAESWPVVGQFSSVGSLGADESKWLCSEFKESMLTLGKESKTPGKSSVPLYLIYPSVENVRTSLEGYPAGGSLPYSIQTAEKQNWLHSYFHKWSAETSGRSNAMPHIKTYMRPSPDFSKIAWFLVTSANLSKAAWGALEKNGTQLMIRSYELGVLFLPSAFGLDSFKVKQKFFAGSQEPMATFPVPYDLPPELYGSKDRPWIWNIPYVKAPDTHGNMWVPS
#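 Steps: enzyme plus compound, 15 min RT; add biotin/phosphotyrosine-FITC oligonucleotide (15 nM final), react 5 min; add donor/acceptor beads (10 ug/ml final), 10 min; read AlphaScreen. Tdp1 at 1 nM final.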
# TGFb SMAD3 inh – blocks TGF-b signaling; HepG2 CAGA-GFP TGF-b/SMAD3 reporter, GFP fluorescence, 18 h; TGF-beta stimulated, 500 pg/mL final; 410,000 tested, 1.2% active; Potency, µM (series often up to 46.1 µM), actives largely listed as inhibitors; AID 588855; also: nearly all actives have a fitted effect of over 65% in size
#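 Inhibition was scored as loss of TGF-beta-induced (500 pg/mL final, 18 hours, 37 degrees C) GFP in HEPG2 cells carrying a CAGA-GFP reporter, in DMEM with 1% FBS. Well GFP was summed per cell; Activity was normalised to unstimulated and stimulated DMSO wells, then concentration-response fitting.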
# DT40 TDP1 CPT – growth inhibition of DT40 Tdp1-/-;hTDP1 cells with camptothecin (screen for TDP1 inhibitors); chicken DT40 Tdp1-/-;hTDP1 cells + 20 nM CPT, ATP luminescence, 48 h; AID 686979; 420,000 tested, 12% active; Potency, µM (doses to about 46.2 µM), actives largely listed as inhibitors; also: nearly all actives have a fitted effect of over 55% in size
#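 Cell growth measured by CellTiter-Glo luminescence after a minimum 48 h, 37 C compound exposure with 20 nM CPT in Tdp1-knockout DT40 cells stably expressing hTDP1, seeded 400/well; qHTS titration format.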
# DT40 TDP1 no CPT – qHTS for Inhibitors of human tyrosyl-DNA phosphodiesterase 1 (TDP1): qHTS in cells in absence of CPT; DT40 Tdp1-/- hTDP1 cells, no CPT, ATP luminescence, 48 h; Potency, µM (titrated, usually from 46.2 µM), hits mostly inhibitors; 420,000 tested, 15% active; also: nearly all actives have a fitted effect of over 55% in size
#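 Compound effects on proliferation are scored in DT40 Tdp1-/-;hTDP1 cells in the absence of CPT. ATP levels (CellTiter-Glo luminescence) are recorded after a ≥48 hr, 37 °C incubation.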
# HepG2 tox – HepG2 cytotoxicity, counter-screen for TGF-b inhibitors; AID 588856; Potency, µM (top dose mostly 46.1 µM), actives largely listed as cytotoxic; 410,000 tested, 0.76% active; HepG2 CAGA-GFP viability, ATP luminescence, 18 h
#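 HepG2 CAGA-GFP cells (1000/well, DMEM with 1% FBS) received compound, then TGF-beta at 500 pg/mL final, and were incubated 18 hours at 37 degrees C. Viability was read by CellTiter-Glo luminescence. Media-only wells were set as complete cell-killing and DMSO as no toxicity.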
# IL1B secr inh – inhibitors of inflammasome signaling (IL-1 beta secretion); THP-1 LPS/ATP IL-1B secretion, AlphaLISA, 16 h; stronger effect = lower value; 360,000 tested, 4.7% active; activity change, % at 57.5 µM; AID 743279; in the data active = activity change below about -50%; inconclusive = mostly about -30% to -49%
#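 THP-1 cells pretreated 1 hr with compounds (up to 57.5 uM final), then stimulated with LPS (250 ng/mL final) plus ATP (1.25 mM final); secreted IL-1B measured by AlphaLISA after 16 hr, decreased signal indicating inhibition.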
# Numbers stand for hits; - = inactive; ? = inconclusive; . = not tested or not shown; ! = repeats disagree; [ ] = remark or other dose. Unless noted, calls follow the shape of the dose curve; as a rule, active = well fitted curve in the direction sought with a large enough effect; inconclusive = small, poorly fitted or top-dose-only effect, or another doubt; inactive = no such curve, though single readings can be large; an effect the other way counts as inactive or inconclusive.
SMILES,TDP1 block,TGFb SMAD3 inh,DT40 TDP1 CPT,DT40 TDP1 no CPT,HepG2 tox,IL1B secr inh
Cn1nnc2c(N3CCN(Cc4ccccc4)CC3)ncnc21,.,.,?,16µM,.,.
COc1cccc(/C=N/N2CCN(c3ccncc3S(=O)(=O)N3CCCCC3)CC2)c1,-,-,?,2.59µM,-,-
COc1cc(SC#N)ccc1N=Cc1c(C)[nH]n(-c2ccc(Cl)cc2)c1=O,-,-,2.59µM,3.66µM,-,?
Cc1cccc(-n2cc(-c3ccccc3)c3c(=O)[nH]cnc32)c1,-,-,-,-,-,-88
COc1ccc(-c2cc(C(F)(F)F)c(C#N)c(SCC(=O)Nc3nc(C)co3)n2)cc1,-,-,?,?,-,-
COc1cc(C(=O)COC(=O)c2ccc3c(c2)OCCO3)cc(OC)c1OC,.,-,14.6µM,?,-,-
Brc1cccc[n+]1CCC[n+]1ccccc1Br,.,-,-,?,-,.
O=C(CCCC[C@@H]1SC[C@H]2NC(=O)N[C@H]12)Nc1ccc(C(=O)O)cc1,-,.,.,.,.,.
C[C@@H]1CN([C@H](C)CO)C(=O)c2c(c3ccccc3n2C)-c2ccccc2CO[C@H]1CN(C)Cc1ccccc1,.,?,?,?,-,?
C/C=C/c1ccc(OCC(=O)Nc2ccncc2)c(OC)c1,.,-,18.4µM,?,-,-
Cn1c(=O)c2c(SCc3cccnc3)nc(CC(C)(C)C)nc2n(C)c1=O,-,-,15µM,18µM,-,-
CCOc1ccc(CCNC(=O)c2ccc3nc(N4CCC(C)CC4)sc3c2)cc1OCC,-,?,6.51µM,5.17µM,-,.
Cc1occc1-c1nnc(SCC(=O)Nc2ccccc2)n1Cc1ccccc1,-,-,-,?,-,-
CS(=O)(=O)N(CC(=O)N1CCN(c2ccccc2F)CC1)c1cc(C(F)(F)F)ccc1Cl,-,-,?,16µM,-,-
Cc1ccc(S(=O)(=O)N2CCc3ccccc3C2CC(=O)O)cc1 (stereo not given),.,-,-,-,-,-
CCOC(=O)c1ccc2ncc(C(=O)OCC)c(NCCc3ccc(OC)c(OC)c3)c2c1,.,.,25.9µM,14.6µM,-,.
O=C(N/N=C1/C[C@@H](O)[C@@H](O)[C@@H]2[C@@H]3C(=O)N(Cc4ccc5c(c4)OCO5)C(=O)[C@H]3CC[C@@H]12)OCc1ccccc1,-[21 µM],.,.,.,.,.
CCC(=O)Nc1ccc(S(=O)(=O)N2CCOCC2)cc1,-,-,-,-,-,-
Clc1ccc(-c2csc3ncnc(N4CCc5ccccc5C4)c23)cc1,-,-,?,21µM,-,-
COC(=O)c1ccc(/C=C/C(=O)OCC(=O)c2ccc[nH]2)cc1,-,-,-,-,-,-
COc1ccc(CCNC(=O)c2ccc3c(c2)N(Cc2ccccc2F)C(=O)c2ccccc2S3(=O)=O)cc1OC,-,-,16µM,10µM,-,.
COc1ccc(/C=C2\Oc3ccccc3C2=O)cc1,-,-,?,18µM,-,-
COc1cc2c(cc1OC)C(c1cc(Br)ccc1F)N(C(=O)CCl)CC2 (stereo not given),.,?,1.5µM,1.6µM,-,-71
CCCN1CCN(CCCNC(=O)c2ccc3c(Cl)c4c(nc3c2)CCCC4)CC1,-,?,21µM,8.2µM,-,-56
O=C(/C=C/c1c(Cl)cccc1Cl)n1cccn1,-,?,?,16.4µM,-,-52.2
SMILES,TDP1 block,TGFb SMAD3 inh,DT40 TDP1 CPT,DT40 TDP1 no CPT,HepG2 tox,IL1B secr inh
O=C1/C(=N/n2cnnc2)c2ccccc2N1Cc1ccccc1,-,.,.,.,.,.
CN(C(=O)COc1ccccc1C(=O)Nc1ccccc1)c1ccccc1,.,?,?,?,-,.
CCc1nnc(NC(=O)CSc2nc3c(c(=O)n2C)SC(C)C3)s1 (stereo not given),-,-,?,20.6µM,-,-
CN(C)CCCN(C(=O)c1cc(-c2cccs2)nc2ccccc12)c1nc2c(F)cccc2s1,-,?,?,-,-,-74
CCCOc1ccc(-c2csc(N)n2)cc1[N+](=O)[O-],-,-,15µM,10µM,-,-
COc1cc(C2C3=C(CCCC3=O)Nc3ccc4ncccc4c32)ccc1O (stereo not given),-,-,6.5µM,6.5µM,-,-
CCOc1ccc(C(=O)Nc2cccc3ncccc23)cc1Cl,.,-,23µM,?,-,-
CCc1cc2c(=O)c(-c3nc4ccccc4n3C)c(C)oc2c(CN2CCN(C)CC2)c1O,-,.,.,.,.,.
COc1cc(C(=O)Nc2ccc(Cl)c(-c3nc4ncccc4o3)c2)cc(OC)c1OC,-,-,21µM,16µM,-,.
C#CCCc1cocc1/C=[N+](\[O-])c1ccc(C(=O)OCC)cc1,-,-,-,-,-,-
CCn1c(=O)cc(OCC(=O)NCc2ccc(C)o2)c2ccccc21,-,-,-,-,-,-
O=C(c1ccc(Br)o1)N1N=C(c2ccc(Cl)cc2)CC1c1ccco1 (stereo not given),-,?,-,?,-,-
COc1ccc(NS(=O)(=O)c2c(F)cc(F)c(Cl)c2F)cc1S(=O)(=O)N1CCCCC1,-,-,-,-,-,-52.7
COc1ccc(S(=O)(=O)Nc2ccc3c(c2)C(=O)N([C@H](C)CO)C[C@H](C)[C@@H](CN(C)S(=O)(=O)c2ccc(F)cc2)O3)cc1,-,-,?,?,-,-
Cc1cccc(N2CCN(C(=O)CCn3c(=S)[nH]c4cc5c(cc4c3=O)OCO5)CC2C)c1 (stereo not given),-,-,16µM,23µM,-,-
CC(=O)c1cccc(NC(=O)c2ccc(Cl)c(S(=O)(=O)N3CCOCC3)c2)c1,-[2.28 µM],-,?,0.46µM,-,.
C#CCCOC(=O)N1C2=NC(C(=O)OC)=C(C(=O)OC)[C@@H]3Nc4ccccc4[C@]23C[C@H]1C(=O)OC,-[21 µM],-,-,-,-,-
COc1cccc(/C=C2\SC(=S)N(N3CCOCC3)C2=O)c1OC,-,?,-,-,-,-
N#Cc1ccccc1OCC(=O)OCC(=O)NC1CCCC1,-,-,-,-,-,-
O=C(NC1CCCCC1)c1ccc(Cn2c(SCc3cccc(F)c3)nc3cccnc32)cc1,-,-,21µM,21µM,-,.
CCC(C)(C(=O)NC1CCCCC1)N(Cc1cccs1)C(=O)Cc1cccs1 (stereo not given),-,-,?,?,-,-
CC(=O)N1c2ccccc2N(Cc2ccc(C)cc2C)C(=O)C1(C)C,-,-,6.5µM,5.8µM,-,-
Cc1ccc(C(=O)C(C)Oc2ccc3ccc(=O)oc3c2)cc1 (stereo not given),-,-,?,?,-,-
CCOC(=O)C1(Cc2cccc(OC)c2)CCN(Cc2cccn2-c2nccs2)CC1,-,-,?,?,-,-76.8
